From PubChem
Hits are enriched below; roughly 2.4% of the tested compounds scored in any of these assays.
LT uptake inh = blocks cellular internalization of anthrax lethal toxin | Cells, anthrax lethal toxin internalization, FRET ratio (460/530) | Potency, µM (titrated, usually from 40 µM), usual class: inhibitors | 0.67% of 70,000 active; note: nearly all actives have a fitted effect of over 50% in size
AmpC det inh = inhibitors of E. coli AmpC beta-lactamase with detergent; AID 584; Potency, µM (highest dose often 28.7 µM); 0.09% of 71,000 active; purified AmpC, nitrocefin hydrolysis with detergent; active = well fitted curve in the direction sought with a large enough effect; inconclusive = small, poorly fitted or top-dose-only effect
Target sequence (P00811 whole entry, looked up): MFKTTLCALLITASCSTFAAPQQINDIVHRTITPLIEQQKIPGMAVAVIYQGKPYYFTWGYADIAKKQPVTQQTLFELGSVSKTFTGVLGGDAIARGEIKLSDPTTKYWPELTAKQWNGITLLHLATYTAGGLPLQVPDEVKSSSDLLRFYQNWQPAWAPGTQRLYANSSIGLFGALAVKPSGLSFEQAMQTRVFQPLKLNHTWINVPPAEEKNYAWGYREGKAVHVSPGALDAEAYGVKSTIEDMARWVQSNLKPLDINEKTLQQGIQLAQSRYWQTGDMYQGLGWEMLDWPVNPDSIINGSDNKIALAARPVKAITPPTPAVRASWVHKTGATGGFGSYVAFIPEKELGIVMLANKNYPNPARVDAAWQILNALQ
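E. coli AmpC (5.3 nM) in 20 mM phosphate pH 7.0 with 0.01% Triton X-100, preincubated 15 min RT with compound; nitrocefin (2 uL of 800 uM stock) hydrolysis followed by 480 nm absorbance every 20 s over 4 min.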
Prx2 Sm inh = blocks S. mansoni peroxiredoxin 2 enzymatic activity; S. mansoni Prx2 activity coupled to TGR/GSH (TGR is thioredoxin glutathione reductase), NADPH fluorescence loss, qHTS; Potency, µM; 0.07% of 65,000 active; AID 448
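qHTS, coupled TGR/Prx2 format; 15 min compound preincubation at RT; reaction started with H2O2 (2.5 mM aliquot); kinetic NADPH fluorescence decrease, ex 365/em 450 nm.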
AmpC inh no det = AmpC beta-lactamase inhibition, detergent-free assay. AID 585. P00811. Potency, µM (titrated, usually from 28.7 µM). 1.8% of 71,000 active. AmpC nitrocefin hydrolysis, absorbance 480 nm, no detergent
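AmpC in 20 mM phosphate buffer pH 7.0 was preincubated 15 min at room temperature with compounds. Nitrocefin (800 uM stock) was then added and hydrolysis followed at 480 nm every 20 s for 4 min.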
Each line names hits and unclear results; the compound was inactive in the other large screens; [ ] = another dose, or the depositor's remark. Unless noted, calls come from the whole dose curve.

CC(C)CO/N=C1/C[C@@H](O)[C@@H](O)[C@@H]2[C@@H]3C(=O)N(C4CCCCC4)C(=O)[C@H]3CC[C@@H]12	none (no result: AmpC det inh, Prx2 Sm inh, AmpC inh no det)
COc1ccc(-c2cc3ccccc3n2CC(O)CN2CCOCC2)cc1 (configuration not stated)	none
COCCCNC(=O)c1ccc(Cn2c(=O)[nH]c3ccccc3c2=O)cc1	LT uptake inh inconclusive, AmpC inh no det 4µM[single pt active]
COc1ccc2c(c1O)-c1cccc3c1[C@H](C2)N(C)CC3	LT uptake inh inconclusive
O=C(Nc1nc(-c2cc(Cl)sc2Cl)cs1)c1cccs1	LT uptake inh inconclusive, AmpC inh no det 0.32µM
O=C(NCCCN1CCN(c2ccccc2F)CC1)C1CCCN(S(=O)(=O)c2cnc[nH]2)C1 (configuration not stated)	AmpC inh no det 4µM[single pt active] (no result: Prx2 Sm inh)
CC1=CC(C)(C)N(C(=O)CN2C(=O)c3ccccc3C2=O)c2ccccc21	LT uptake inh 6.31µM (no result: Prx2 Sm inh)
COCCn1cc(C(=O)NCc2cccs2)c2c3ccccc3n(C)c2c1=O	none
CN(CCc1ccc(Cl)c(Cl)c1)[C@H]1CCCC[C@H]1N1CCCC1	LT uptake inh 25µM
CC1CCN(S(=O)(=O)N2CCC(C(=O)N3CCC(N(C)CC4CCCO4)CC3)CC2)CC1 (configuration not stated)	AmpC inh no det 4µM[single pt active]
CC1CCN(CCCNC(=O)c2cc3c(=O)n(C)c4ccccc4c3n2C)CC1	LT uptake inh 6.3µM
Nc1cccc(-c2nc3ccc(N)cc3s2)c1	LT uptake inh inconclusive
CC(C)c1ccc(Cn2ccc3c4c(N)nc(NC5CC5)nc4ccc32)cc1	LT uptake inh 25.1µM
COCCNC(=O)CN1C(=O)COc2ccc(Cl)cc21	none
CC(C)=CCC/C(C)=C/CC/C(C)=C/CSc1ccccc1C(=O)O	none
COc1cccc(-c2ccc3ncnc(NCc4ccccc4)c3c2)c1	LT uptake inh inconclusive
Cc1cc(=O)oc2c1ccc1oc(/C(=N/O)c3ccccc3)c(C)c12	LT uptake inh 10µM (no result: Prx2 Sm inh)
O=C1CCc2cc(S(=O)(=O)NC(Cc3ccccc3)C(=O)NCC3CCCO3)ccc2N1 (configuration not stated)	AmpC inh no det 3.98µM[single pt active]
O=C1c2ccccc2C(O)N1c1ccc(Cl)cc1 (configuration not stated)	none
c1ccc(CCc2cccnc2)nc1	none
CCN(CCNC(=O)CC1Oc2ccccc2NC1=O)c1ccccc1 (configuration not stated)	AmpC inh no det 4µM[single pt active]
Cn1c(C(=O)NCCN2CCN(Cc3ccccc3)CC2)cc2c(=O)n(C)c3ccccc3c21	AmpC inh no det inconclusive
COc1ccc(C(=O)CCC(=O)N2CCN(c3ccc(N4CCOCC4)nn3)CC2)cc1	none
Cn1c(=O)oc2cc(S(=O)(=O)NC(Cc3ccccc3)C(=O)N3CCCCC3)ccc21 (configuration not stated)	AmpC inh no det 3.98µM[single pt active]
O=c1c2ccccc2sn1-c1ccc(S(=O)(=O)N2CCCCC2)cc1	LT uptake inh 0.16µM
O=C(N/N=C1/C[C@@H](O)[C@@H](O)[C@@H]2[C@@H]3C(=O)N(C[C@@H]4CCCO4)C(=O)[C@H]3CC[C@H]12)OCc1ccccc1	none (no result: AmpC det inh, Prx2 Sm inh, AmpC inh no det)
C=C1C(CCl)(CCl)C2(Cl)C(Cl)C(Cl)C1(Cl)C2(Cl)Cl (configuration not stated)	LT uptake inh inconclusive (no result: Prx2 Sm inh)
Fc1ccc(OCc2nc(-c3ccc(Br)o3)no2)c(F)c1	LT uptake inh inconclusive, AmpC inh no det 2.5µM[single pt active]
COC(=O)[C@@]1(Cc2ccc(OC)cc2)[C@H]2c3cc(C(=O)N(C)C)n(Cc4cccc5ccccc45)c3C[C@H]2CN1C(=O)c1ccccc1	LT uptake inh inconclusive
O=C(c1ccc(CS(=O)(=O)c2ccc(Br)cc2)o1)N1CCN(C2CCCCC2)CC1	none
COC(=O)C1=C(C)Nc2ccc(C)cc2S1	AmpC inh no det 4µM[single pt active]
Cn1c(C(=O)NCc2cccs2)cc2c(=O)n(C)c3ccccc3c21	AmpC inh no det 4µM[single pt active]
COc1cccc(NS(=O)(=O)c2nc3nc(C)cc(C)n3n2)c1	AmpC inh no det 4µM[single pt active]
C[C@@H](CN1CCC(Cc2ccccc2)CC1)[C@H](O)c1ccc(O)cc1	none
Cc1ccc(-c2nc(CSCC(=O)N3CCCC3)c(C)o2)cc1	none
O=C1c2sc3nc4c(c(=O)n3c2C(=O)N1c1ccccc1)CCC4	none
c1csc(CNc2ncncc2-c2ccoc2)c1	none
NC(N)=NCCSSCCN=C(N)N	AmpC inh no det inconclusive
CC(C)NS(=O)(=O)c1ccc2c(c1)oc(=O)n2C	none
COc1ccc(NC(=O)N2c3ccccc3CC2C)cc1OC (configuration not stated)	none
COc1ccccc1-c1ccc2ncnc(N3CCOCC3)c2c1	LT uptake inh inconclusive
NS(=O)(=O)c1ccc(NC(=O)CCC2CCCCC2)cc1	AmpC inh no det 7.94µM (no result: Prx2 Sm inh)
Cc1ccccc1NC(=O)CN1C(=O)COc2ccc(Cl)cc21	LT uptake inh 10µM
Nc1ncnc2c1ncn2[C@@H]1O[C@@H](COP(=O)(O)CP(=O)(O)OP(=O)(O)O)[C@H](O)[C@@H]1O	none
CCc1cccc(NC2c3ccccc3C(=O)N2c2cccnc2)c1 (configuration not stated)	AmpC inh no det 4µM[single pt active]
CCCCC/C=C\C/C=C\C/C=C\C/C=C\CCCC(=O)Nc1ccc(O)cc1	LT uptake inh inconclusive, AmpC inh no det 10µM
Cn1nc(-c2ccc(Cl)cc2)c2cc(C(=O)NCCCN3CCOCC3)sc21	LT uptake inh 2.5µM
O=C(NCC1CCCO1)C1CCN(S(=O)(=O)N2CCCC2)CC1 (configuration not stated)	none
CC(C)OCCCNC(=O)c1cc2c(=O)n(C)c3ccccc3c2n1C	none
CNc1ncncc1-c1ccc(C(=O)N(C)C)cc1	none
COc1ccc(S(=O)(=O)N(CCCN2CCCC2=O)Cc2cc3cc(C)c(C)cc3[nH]c2=O)cc1	Prx2 Sm inh 58
Nc1ccc(-c2cc(N)n(-c3ccccc3)n2)cc1	LT uptake inh inconclusive
O=C1c2ccccc2C(Nc2ccccc2F)N1c1cccnc1 (configuration not stated)	AmpC inh no det 4µM[single pt active]
Cn1nc(-c2ccc(Cl)cc2)c2cc(C(=O)N3CCN(C(=O)c4ccco4)CC3)sc21	AmpC inh no det 4µM[single pt active] (no result: Prx2 Sm inh)
COc1ccc(C(c2c(O)ccc3ccccc23)N2CCOCC2)c(OC)c1 (configuration not stated)	LT uptake inh 6.3µM
CN1CCN(C(=O)C(Cc2ccccc2)NS(=O)(=O)c2ccc3c(c2)CCC(=O)N3)CC1 (configuration not stated)	AmpC inh no det 3.98µM[single pt active]
c1ccc2c(-c3nnc4n3CCCCC4)c[nH]c2c1	LT uptake inh inconclusive
CCN1CCN(C(=O)c2cc3c(-c4ccc(Cl)cc4)nn(C)c3s2)CC1	none
COc1ccc(C2CC(=O)N3CN(Cc4ccco4)CSC3=C2C#N)cc1 (configuration not stated)	LT uptake inh inconclusive
